# Assay outcomes as filed in PubChem BioAssay.
# Shown are actives, neighbours in structure and some others; about 9.2% of the full set was active somewhere.
# FLuc modulator – qHTS profiling assay for firefly luciferase inhibitor/activator using purifed enzyme and Km concentrations of substrates (counterscreen for miR-21 project). Luciferin 4-monooxygenase (Photinus pyralis), P08659. purified FLuc, Km substrates, luminescence inhibition. Potency, µM (top dose mostly 57.5 µM), without a hit: at the highest dose activity change, negative = inhibition, hits mostly inhibitors. 360,000 compounds, 6.9% hits. AID 588342, 2011;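 further: plate controls were vehicle for no effect and reference inhibitor for full effect; nearly all actives have a fitted effect of over 55% in size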
# Target sequence (P08659 whole entry, looked up): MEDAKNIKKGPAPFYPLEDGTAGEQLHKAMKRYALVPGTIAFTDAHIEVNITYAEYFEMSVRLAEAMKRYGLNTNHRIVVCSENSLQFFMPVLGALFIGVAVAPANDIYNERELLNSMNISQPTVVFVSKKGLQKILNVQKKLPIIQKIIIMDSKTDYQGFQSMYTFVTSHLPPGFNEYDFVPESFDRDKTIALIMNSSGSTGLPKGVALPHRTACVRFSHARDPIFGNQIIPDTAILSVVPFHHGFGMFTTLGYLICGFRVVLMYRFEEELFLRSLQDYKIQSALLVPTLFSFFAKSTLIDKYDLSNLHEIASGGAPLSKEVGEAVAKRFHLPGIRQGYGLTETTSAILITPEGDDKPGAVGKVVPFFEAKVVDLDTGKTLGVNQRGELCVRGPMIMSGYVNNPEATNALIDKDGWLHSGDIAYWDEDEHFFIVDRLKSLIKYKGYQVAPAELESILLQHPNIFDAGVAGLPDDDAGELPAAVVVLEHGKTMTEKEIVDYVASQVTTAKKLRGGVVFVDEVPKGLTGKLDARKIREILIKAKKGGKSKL
#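 Purified P. pyralis luciferase, 10 nM final, with Km-level 10 uM D-luciferin and 10 uM ATP in 50 mM Tris acetate pH 7.5, 10 mM Mg acetate, 0.01% Tween-20, 0.05% BSA; 6-point qHTS titration about 60 µM downward; luminescence read.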
# NPC1 promoter act – qHTS Assay for NPC1 Promoter Activators. Huh7 NPC1 promoter luciferase reporter, 24 h. 320,000 compounds, 2.4% hits. Potency, µM (titrated, usually from 9.22 µM), without a hit: at the top dose activation, most hits filed as activators; further: % of control where 0% means no effect; nearly all actives have a fitted effect of over 60% in size
#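 Quantitative HTS used a cell-based reporter: Huh7 cells stably bearing the NPC1 promoter upstream of luciferase were treated with compounds for 24 h, and promoter activation was read as luminescence.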
# ELG1 DNA repair – qHTS screen for small molecules that inhibit ELG1-dependent DNA repair in human embryonic kidney (HEK293T) cells expressing luciferase-tagged ELG1 | HEK293T ELG1-luciferase reporter, luminescence, 16 h; DNA damage induced by 5-fluorouridine | Potency, µM (titrated, usually from 46.1 µM), for inactives: top-dose activity change, negative = inhibition, usual class: inhibitors | 330,000 compounds, 2.3% hits | AID 504467, 2011; further: on the % scale 0 is the no-effect control and ±100 the full control effect; nearly all actives have a fitted effect of over 55% in size
#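 HEK293T cells expressing luciferase-tagged ELG1 (2,000/well) received 5-Fluorouridine plus compound or DMSO for 16 hr at 37 °C. Luciferase was read by ONE-Glo luminescence after 30 min at room temperature.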
# ELG1 genotoxic – qHTS screen for small molecules that induce genotoxicity in human embryonic kidney (HEK293T) cells expressing luciferase-tagged ELG1. AID 504466, 2011. 330,000 compounds, 1.3% hits. HEK293T ELG1-luciferase reporter, luminescence, 16 h. Potency, µM (highest dose often 46 µM), for the others: top-dose activity change, positive = activation, hits mostly activators; further: % of control where 0% means no effect; nearly all actives have a fitted effect of over 60% in size
#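 Luminescence read-out: rising ELG1-luciferase signal, reflecting elevated ELG1 protein under genetic stress, flags genotoxic compounds. Cells were treated for 16 hr at 37 °C before ONE-Glo detection.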
# Rab9 prom act – qHTS Assay for Rab9 Promoter Activators; Potency, µM (titrated, usually from 9.22 µM), for inactives: top-dose activation, negative = inhibition, usual class: activators; Huh7 Rab9 promoter-luciferase reporter, luminescence, 24 h; AID 485297, 2010; 320,000 compounds, 2.8% hits; further: % of control where 0% means no effect; nearly all actives have a fitted effect of over 60% in size
#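 Luminescence from Amplite-detected luciferase (10 minutes, ambient) reports Rab9 promoter activation. Before that, stable Rab9-luciferase Huh7 cells (1500/well, reduced-serum OP-MEM I plus 10% FBS) were exposed to compound for 24 hours at 37C.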
# SMN2 splice up – qHTS Assay for Enhancers of SMN2 Splice Variant Expression; 210,000 compounds, 2.8% hits; Potency, µM (series often up to 46.1 µM), inactives show at the highest dose activity change, positive = activation, hits mostly activators; HEK293 SMN2-luciferase splicing reporter, luminescence, 30-36 h; further: % of control where 0% means no effect; nearly all actives have a fitted effect of over 55% in size
#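 HEK293 cells carry an SMN2 minigene-luciferase reporter in which exon 7 inclusion puts luciferase in frame. Cells were seeded at 2000 cells/well, attached for 10-12 hours, then exposed to compounds for 30-36 hours at 37C before ONE-Glo luminescence.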
# The depositor's hits bear a star; ? = inconclusive; nt = no result shown; [ ] = another dose, or the depositor's remark. The call rests on the fitted dose curve; in most records, active means well fitted curve in the direction sought with a large enough effect; inconclusive means small, poorly fitted or top-dose-only effect, or another doubt; inactive means no such curve, though single readings can be large; an effect the other way counts as inactive or inconclusive. Potency means the concentration at half of the fitted maximal effect.
SMILES,FLuc modulator,NPC1 promoter act,ELG1 DNA repair,ELG1 genotoxic,Rab9 prom act,SMN2 splice up
CCCOC(=O)Cn1cnc2scc(-c3ccc(OC)cc3)c2c1=O,-7.6%,-2.4%,4.4%,-4.8%,?,nt
Cc1cccc(NC(=O)CSc2nnc(NC(=O)c3ccco3)s2)c1,13.5µM*,0.3%,?,-5.4%,18.1%,21.7%
COc1ccc(-n2c(=O)c(C)nc3cnc(N(C)C)nc32)cc1,nt,nt,nt,nt,nt,-3.1%
O=C(NC1=NCCS1)c1cccs1,-19.3%,4.5%,?,18.9%,15.8%,28.2µM*
CCC(C(=O)Nc1cc(C)ccc1OC)n1nnc(C(=O)OC)c1C(=O)OC (centres undefined),3.7%,nt,nt,nt,nt,-10.4%
C=CCn1c(-c2ccccc2)c[nH]c1=S,26.9µM*,24.3%,?,13µM*,28.0%,-2.2%
CCOc1cc(/C=N/N2C(=O)NC3(CCCCC3)C2=O)cc(Br)c1O,-4.3%,-4.4%,?,-0.6%,8.9%,9.7%
CCOc1cc(C=O)ccc1OCC(=O)N1CCCC1,1.7%,-9.6%,11.7%,-0.3%,-3.2%,nt
CCCn1c(-c2ccc(F)cc2)nc2c(NCCCCN(CC)CC)nc(C)nc21,nt,nt,nt,nt,nt,2.6%
Cc1ccc(-c2c(C#N)c(N)n3c(nc4ccccc43)c2C#N)cc1,1.0%,0.2%,18.4µM*,-27.6%,-10.1%,-118.4%
Cc1ccc(C)c(NC(=O)Cn2c(=O)n(CCC(C)C)c(=O)c3cccnc32)c1,-0.5%,nt,nt,nt,nt,7.5%
Cc1ccc(NC(=O)COC(=O)c2ccc(Cl)cc2)cc1S(=O)(=O)N(C)C,-12.1%,-4.8%,?,3.6%,-3.9%,11.0%
O=C1N[C@@H](Cc2ccccc2)COC(=O)[C@H](Cc2ccc(F)cc2)C/C=C\C[C@@H]1CC(=O)N(CCO)Cc1ccccc1,nt,nt,20.6µM*,-4.0%,nt,nt
CC(=O)c1ccc(OCC(=O)N(C)CC(=O)Nc2ccc(N3CCOCC3)cc2)cc1,nt,0.7%,6.1%,-2.6%,-3.6%,nt
c1ccc(Nc2cccc(Nc3ccccc3)c2)cc1,15.1µM*,23.9%,?,?,23.4%,22.3%
Oc1ccccc1-c1cc(C(F)(F)F)[nH]n1,-10.0%,-4.1%,-20.6%,-6.1%,0.9%,nt
Cc1cc(C)n(CC(=O)N/N=C/c2ccc([N+](=O)[O-])s2)n1,3.6%,0.1%,14.6µM*,-15.8%,-0.9%,-90.5%
COCCNC(=O)C1CCN(C(=O)c2cc3sccc3n2Cc2ccc(Cl)cc2)CC1,-8.8%,nt,nt,nt,nt,-39.0%
COc1ccccc1CNC(=O)c1ccc(-c2ccccc2Cl)o1,?,2.9%,3.0%,-2.4%,0.1%,6.3%
Cc1cccc(NC(=O)c2cccc(NC(=O)c3ccccc3)c2)n1,21.3µM*,0.4%,-7.0%,-7.0%,13.7%,nt
Cn1c(SCC(=O)c2ccccc2)nnc1-c1cccc(N)c1,23.9µM*,25.4%,?,?,?,16.6%
CCCCCCCC(=O)NC(Nc1ccc(S(N)(=O)=O)cc1)C(Cl)(Cl)Cl (centres undefined),-2.1%,-1.1%,?,-8.8%,0.5%,-5.1%
O=C(CCCN1C(=O)/C(=C/c2cccs2)SC1=S)NNC(=O)c1ccncc1,4.4%,-6.3%,8.8%,0.7%,-0.4%,10.9%
Cc1nn(CC(C)C)c(=S)[nH]c1=O,0.3%,-4.1%,11.2%,-3.6%,-8.6%,5.62µM*
CCc1ccc(NC(=O)C(C)OC(=O)c2cccc(S(=O)(=O)N3CCc4ccccc4C3)c2)cc1 (centres undefined),4.8%,7.7%,?,-0.1%,-3.1%,-6.0%
SMILES,FLuc modulator,NPC1 promoter act,ELG1 DNA repair,ELG1 genotoxic,Rab9 prom act,SMN2 splice up
CN1CCOc2ccc(S(=O)(=O)N3CCN(S(=O)(=O)c4c(F)cccc4F)CC3)cc21,21.3µM*,?,nt,nt,?,nt
Cc1nc(C)c(C(=O)N/N=C/c2cn(C)c3ccccc23)s1,16.9µM*,-2.5%,?,1.1%,8.0%,-3.6%
c1ccc(-n2ncc3c(NC4CCCC4)ncnc32)cc1,4.78µM*,nt,nt,nt,nt,nt
O=C1N[C@@H](c2ccccc2)COC(=O)[C@@H](Cc2ccc(F)cc2)C/C=C\C[C@@H]1CC(=O)N(CCO)Cc1ccccc1,nt,nt,20.6µM*,-6.3%,nt,nt
Cc1noc(NS(=O)(=O)c2ccc(NC(=O)c3oc4ccc(Cl)cc4c3C)cc2)c1C,16.9µM*,-1.7%,10.6%,15.6%,16.2%,nt
CCCNC1=C(N(C(C)=O)c2cccc(F)c2)C(=O)c2ccccc2C1=O,-0.3%,-33.1%,4.61µM*,-13.4%,-38.0%,-110.1%
COc1ccc(-c2cc(C(=O)OCC(=O)NC3CC3)c3ccccc3n2)cc1OC,nt,nt,?,-1.1%,nt,nt
CCCCn1c(N)c(N(CCC(C)C)C(=O)CC2CCCC2)c(=O)[nH]c1=O,4.1%,-8.5%,0.6%,0.4%,19.8%,nt
C/C(=N\Nc1nc2ccccc2[nH]1)c1ccc([N+](=O)[O-])cc1,-15.7%,0.0%,9.9%,2.5%,-5.4%,nt
CC(C)(C)Cc1nnc(NS(=O)(=O)c2ccc([N+](=O)[O-])cc2)s1,1.4%,-5.0%,-22.9%,-0.5%,-2.5%,nt
CCOc1ccccc1N1CCN(C(=O)c2cc(-c3cc(OC)ccc3OC)nc3ccccc23)CC1,-16.1%,-2.8%,6.51µM*,-22.2%,2.0%,nt
O=C(NC1(C(F)(F)F)NC(=O)N(CCc2ccccc2)C1=O)c1ccccc1F (centres undefined),1.8%,nt,nt,nt,nt,-10.4%
COc1ccc(C(C(C(=O)c2ccco2)N2CCOCC2)N2CCOCC2)cc1 (centres undefined),13.5µM*,0.2%,16.3%,2.0%,-6.9%,-2.0%
CCCCC(=O)N1CCN(c2nc3ccc(OCC)cc3s2)CC1,13.5µM*,-0.5%,0.7%,-7.2%,3.6%,nt
CC(=O)Nc1ccc(S(=O)(=O)N2CCCC(C(=O)N3CCN(c4ccccc4)CC3)C2)cc1 (centres undefined),9.6%,-0.8%,20.6µM*,-13.7%,-5.1%,nt
Cc1ccc(-c2nnc(SCC(=O)N3CCCC3)o2)cc1C,15.1µM*,?,?,?,3.55µM*,11.2µM*
COc1cccc(N2CC(C(=O)Nc3nnc(SCC(=O)Nc4ccc(NC(C)=O)cc4)s3)CC2=O)c1 (centres undefined),-15.6%,-0.2%,1.1%,1.8%,-1.5%,nt
CC(=O)c1c(C)[nH]c(C(=O)Nc2ccc(Cl)c(S(=O)(=O)N(C)C)c2)c1C,16.9µM*,3.55µM*,?,18.3µM*,3.16µM*,11.2µM*
O=C1C(Cl)=C(Nc2ccc(S(=O)(=O)Nc3ccccn3)cc2)C(=O)c2ccccc21,nt,nt,nt,nt,nt,-21.6%[9.22 µM]
